Compounds with a hit are over-represented: about 6.9% of the library has one in this group of screens.
MCF10A rerep = A quantitative high throughput screen for small molecules that induce DNA re-replication in MCF 10a normal breast cells | hit rate 2.9% among 350,000 | Potency, µM (titrated, usually from 46.1 µM), for the others: top-dose activity, positive = re-replication, usual class: activators | MCF 10A DNA re-replication, Hoechst nuclear intensity, 48 h; further: potency means the concentration at half of the fitted maximal effect; % of control where 0% means no effect; nearly all actives have a fitted effect of over 50% in size
Giardia killer = Small Molecules that selectively kill Giardia lamblia: qHTS. Giardia lamblia trophozoite viability. activity change, % at 7.66 µM, hits read low. hit rate 0.15% among 340,000; in the data active means activity change below about -80%; inconclusive means between about -30% and that limit;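 further: parasites exposed to compound for two days anaerobically before the ATP read; on the % scale 0 is the no-effect control and ±100 the full control effect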
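Compounds were tested on trophozoites seeded at 100 cells/well and held 48 hrs at 37 deg C anaerobically. An ATP-based luminescent kit measured the remaining live cells.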
ASM inhibitor = Inhibitors of Secretory Acid Sphingomyelinase (S-ASM): qHTS | Sphingomyelin phosphodiesterase (Homo sapiens), P17405 | placental ASM, HMU-PC fluorogenic substrate, 60 min | Potency, µM (highest dose often 57.5 µM), for the others: top-dose activity change, negative = inhibition, most hits filed as inhibitors | hit rate 0.006% among 340,000; further: potency means the concentration at half of the fitted maximal effect
Target sequence (P17405 47-631 limits assumed): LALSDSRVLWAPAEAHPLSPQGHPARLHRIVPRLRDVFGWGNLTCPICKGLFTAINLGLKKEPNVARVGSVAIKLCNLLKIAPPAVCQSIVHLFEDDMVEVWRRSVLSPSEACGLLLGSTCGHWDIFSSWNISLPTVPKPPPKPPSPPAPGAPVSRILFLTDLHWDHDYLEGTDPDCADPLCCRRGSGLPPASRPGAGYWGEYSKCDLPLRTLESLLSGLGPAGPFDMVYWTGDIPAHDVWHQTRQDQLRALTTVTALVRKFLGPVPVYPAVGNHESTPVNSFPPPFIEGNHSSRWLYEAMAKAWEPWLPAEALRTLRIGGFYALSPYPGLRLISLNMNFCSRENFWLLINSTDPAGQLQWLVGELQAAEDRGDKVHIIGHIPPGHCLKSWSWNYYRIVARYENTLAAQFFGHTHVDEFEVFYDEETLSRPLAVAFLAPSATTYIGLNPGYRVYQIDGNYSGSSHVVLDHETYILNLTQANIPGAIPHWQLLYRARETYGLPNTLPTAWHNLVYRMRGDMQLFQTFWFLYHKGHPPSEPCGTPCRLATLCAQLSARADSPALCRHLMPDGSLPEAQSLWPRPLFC
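HMU-PC0 cleavage (9 uM final) by human placental ASM, 60 min at 37 °C following 10 min compound exposure at RT; stopped at pH 10, fluorescence Ex 386/Em 447 nm.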
KB-3-1 cytotox = qHTS assay for MDR1-selective chemotherapeutics: Primary screen using the parental adenocarcinoma cell KB-3-1 | Potency, µM (titrated, usually from 46.1 µM), hits mostly cytotoxic | hit rate 1.4% among 400,000 | KB-3-1 viability, CellTiter-Glo ATP luminescence, 72 h; further: potency means the concentration at half of the fitted maximal effect; on the % scale 0 is the no-effect control and ±100 the full control effect; nearly all actives have a fitted effect of over 60% in size
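Cytotoxicity in the drug-sensitive parental line KB-3-1 was scored as loss of CellTiter-Glo luminescence following 72 h incubation with compound. Values come from curve fitting of normalized concentration-response data.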
SW480 rereplic = A quantitative high throughput screen for small molecules that induce DNA re-replication in SW480 colon adenocarcinoma cells; hit rate 1.8% among 340,000; Potency, µM (doses to about 46.1 µM), for the others: at the top dose re-replication activation, most hits filed as activators; SW480 DNA re-replication, Hoechst DNA content imaging, 48 h; further: potency means the concentration at half of the fitted maximal effect; % of control where 0% means no effect; nearly all actives have a fitted effect of over 55% in size
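DNA re-replication was detected as more nuclei of elevated Hoechst intensity after 48 hr exposure to compound (23 nL pinned per well of 250 cells).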
KB-V1 cytotox = qHTS assay for MDR1-selective chemotherapeutics: Primary screen using the drug-selected MDR subline cells KB-V1. KB-V1 MDR cells viability, CellTiter-Glo, 72 h. Potency, µM (top dose mostly 46.1 µM), usual class: cytotoxic. hit rate 3.4% among 400,000. AID 1347076, 2019; further: potency means the concentration at half of the fitted maximal effect; on the % scale 0 is the no-effect control and ±100 the full control effect; nearly all actives have a fitted effect of over 60% in size
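Following 72 h at 37 degrees C with compound, KB-V1 cell viability was read by CellTiter-Glo luminescence, medium being phenol-red-free DMEM plus 10% FBS; concentration-response parameters came from normalized, curve-fitted qHTS data.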
Active calls of the source: *; i = inactive; ? = inconclusive; . = no result given. Unless noted, the call rests on the fitted dose curve; in most records, active means well fitted curve in the direction sought with a large enough effect; inconclusive means small, poorly fitted or top-dose-only effect, or another doubt; inactive means no such curve, though single readings can be large; an effect the other way counts as inactive or inconclusive.

SMILES | MCF10A rerep | Giardia killer | ASM inhibitor | KB-3-1 cytotox | SW480 rereplic | KB-V1 cytotox
CCOC(=O)/C(=N\O)C1=NC(C)(C)Cc2ccccc21 | 16.9% | 3.4 | 2.8% | i | 23.5% | i
N#Cc1ccc(/C=N/NC(=O)c2cc(-c3cccs3)nc3ccccc23)cc1 | 20.6µM* | 5.0 | 13.3% | ? | ? | i
COc1ccc(-c2ccccc2)cc1NCc1ccc(OC)c(OC)c1 | 11.0% | 4.7 | -1.1% | i | -7.1% | 16.4µM*
O=C(Nc1nc2ccccc2[nH]1)c1ccccc1F | ? | -89.4* | -5.4% | ? | ? | 7.31µM*
CCOC(=O)C1CCN(c2c(C(=O)c3ccc(OC)cc3)cnc3ccccc23)CC1 | . | . | . | i | . | ?
Cc1cc(C(=O)CSc2nnnn2C)c(C)n1-c1ccc2c(c1)OCCO2 | ? | 5.2 | -3.1% | i | 3.8% | 20.6µM*
Cc1cccc(C)c1NC(=O)CSc1nnc(Cn2nnc(-c3ccccc3)n2)n1-c1ccccc1 | 8.6% | -7.8 | -2.7% | i | -0.3% | 8.2µM*
O=C1CSC2(C(=O)N(Cc3cccc(C(F)(F)F)c3)c3ccccc32)N1c1ccc(F)c(F)c1 (configuration not stated) | . | . | . | ? | . | i
Cc1nc2ccc(S(=O)(=O)NC(C(=O)N3CCN(c4cccc(Cl)c4)CC3)C(C)C)cc2s1 (configuration not stated) | . | . | . | i | . | i
O=C(c1ccccc1)N1CCN(C(=O)c2ccncc2)CC1 | 0.1% | -0.8 | 6.6% | i | -3.6% | i
CCC(=O)Nc1nc2ccc(NC(C)=O)cc2s1 | 1.3% | 8.5 | 0.8% | i | -4.8% | i
Cn1c(C(=O)N(Cc2ccccc2)Cc2cccs2)cc2sccc21 | 16.4µM* | 4.7 | -1.1% | i | 14.2% | 14.6µM*
CC(=O)N1CCN(c2ccc(NC(=O)c3ccc([N+](=O)[O-])o3)cc2Cl)CC1 | 3.26µM* | -80.6* | -26.7% | ? | ? | ?
CCc1ccc(N2C(=O)CSC23C(=O)N(Cc2cccc(OC)c2)c2ccccc23)cc1 (configuration not stated) | . | . | . | ? | . | 10.3µM*
COc1ccc(-n2c3c(cc(-c4nc(-c5ccc(C)cc5)cs4)c2=O)C(=O)CC(C)(C)C3)cc1 | . | . | . | i | . | i
COc1ccc(CCNC(=O)c2cc(-c3cc(Cl)cc(Cl)c3)oc2C)cc1 | ? | -1.2 | -18.1% | i | 10.9% | i
CNc1ccc(Br)cc(C(=O)/C=C/c2cc(OC)ccc2OC)c1=O | ? | 4.9 | -13.4% | ? | ? | 18.4µM*
COc1ccc(NC(=O)c2cccc(S(=O)(=O)N3CCc4ccccc43)c2)cn1 | 13.6% | -14.5 | -2.2% | i | -1.8% | 13µM*
O=C(Nc1cccc(S(=O)(=O)N2CCOCC2)c1)c1ccc(Cl)c([N+](=O)[O-])c1 | 9.2µM* | 1.7 | -9.4% | i | 16.4µM* | i
COc1cccc(COC(=O)C2CC(=O)N(Cc3ccccc3)C2)c1OC (configuration not stated) | . | . | . | i | . | ?
Clc1ccc(COn2c(-c3ccc(Cl)cc3)nc3ccccc32)cc1 | 16.4µM* | 2.6 | -14.3% | i | ? | 18.4µM*
